Data published in PubChem BioAssay (NCI).
About 83,000 compounds went through this panel and 20% of them were active in at least one assay; those are over-represented in the sample as a whole.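 The test compound was applied at a single concentration to cells in 96-well plates for 48 hours, and percent growth was recorded.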 The source made the active and inactive calls. How the source made its calls: active means growth percent below 10; inactive means the rest.

What was measured:
Experiment in all cases: NCI-60 one-dose screen, 48 h (100 = growth as untreated, 0 = no growth, -100 = all killed)
Conditions in all cases: 10 µM unless noted
T-47D breast = tested on: T-47D breast
BT-549 breast = tested on: BT-549 breast
MDA-MB-435 melanoma = tested on: MDA-MB-435 melanoma
SW-620 colon = tested on: SW-620 colon
MCF7 breast = tested on: MCF7 breast
HCT-116 colon = tested on: HCT-116 colon
HCC-2998 colon = tested on: HCC-2998 colon
KM12 colon = tested on: KM12 colon

Measured: growth

COC(=O)c1cc2cc(-c3ccc(OC)cc3)cnc2[nH]1
inactive: T-47D breast 34.1% | BT-549 breast 18.6% | SW-620 colon 18.6% | MCF7 breast 15.9% | HCT-116 colon 13.8% | HCC-2998 colon 51.1% | KM12 colon 11.4%
active: MDA-MB-435 melanoma -23.7%

Nc1ccc(C(=O)CSc2nc3ccccc3[nH]2)cc1
inactive: T-47D breast 109% | BT-549 breast 94.5% | MDA-MB-435 melanoma 96.1% | SW-620 colon 101% | MCF7 breast 92.9% | HCT-116 colon 97.3% | HCC-2998 colon 100% | KM12 colon 103%

NC1=C(/C(N)=N/O)C(c2ccccc2)c2ccc3ccccc3c2O1 (stereo unspecified)
inactive: T-47D breast 54.5% | BT-549 breast 28% | SW-620 colon 23% | HCC-2998 colon 11.8% | KM12 colon 11.1%
active: MDA-MB-435 melanoma -56.2% | MCF7 breast 9.02% | HCT-116 colon 6.57%

O=c1ccn(C2CC(O)C(O)C(CO)O2)c(=O)[nH]1 (stereo unspecified)
inactive: T-47D breast 102% | BT-549 breast 114% | MDA-MB-435 melanoma 116% | SW-620 colon 114% | MCF7 breast 97.4% | HCT-116 colon 107% | HCC-2998 colon 117% | KM12 colon 121%

COc1ccc(-c2nc(/C=N/Nc3cc(C)nc4ccc(Br)cc34)c(C)o2)cc1
active: T-47D breast -42.1% | MDA-MB-435 melanoma -95.6% | SW-620 colon -86.6% | MCF7 breast -75.2% | HCT-116 colon -74.6% | HCC-2998 colon -67.1% | KM12 colon -90.4%
inactive: BT-549 breast 91%

COc1ccc2c(c1)C(c1cc(OC)c3c(c1)OCO3)C1=C(COC1=O)N2 (stereo unspecified)
active: MDA-MB-435 melanoma -13.5% | KM12 colon 9.2%
inactive: T-47D breast 52.4% | BT-549 breast 23.4% | SW-620 colon 23.3% | MCF7 breast 16.2% | HCT-116 colon 12.7% | HCC-2998 colon 10.6%

O=C(Nc1ccc(Cl)c(Cl)c1)NS(=O)(=O)c1cnccc1Oc1ccc(F)cc1
active: T-47D breast -0.777%
inactive: BT-549 breast 93.7% | MDA-MB-435 melanoma 86.8% | SW-620 colon 65.3% | MCF7 breast 58.6% | HCT-116 colon 41.3% | HCC-2998 colon 76.7% | KM12 colon 48.7%

COc1cc(-c2nn(-c3cccc(NC(=O)Nc4cccc(C(F)(F)F)c4)c3)cc2-c2ccncc2)ccc1Cl
active: T-47D breast -4.03% | BT-549 breast -15.4% | MDA-MB-435 melanoma -50% | SW-620 colon 8.92% | MCF7 breast -6.3% | HCT-116 colon 0.0611% | HCC-2998 colon -18.4% | KM12 colon -27.8%

COc1cc(-c2nn(-c3cccc(NC(=O)Nc4cc(C(F)(F)F)cc(C(F)(F)F)c4)c3)cc2-c2ccncc2)ccc1Cl
active: T-47D breast 4.45% | BT-549 breast -8.96% | MDA-MB-435 melanoma -58.3% | SW-620 colon -2.89% | MCF7 breast 1.74% | HCT-116 colon -43.6% | HCC-2998 colon -10.8% | KM12 colon -14.8%

Cc1cc(N/N=C/c2nc(-c3ccccc3)oc2C)c2cc(Br)ccc2n1
inactive: T-47D breast 75.6% | BT-549 breast 93.4% | MDA-MB-435 melanoma 43.4% | SW-620 colon 28.4% | MCF7 breast 46.2% | HCT-116 colon 42% | HCC-2998 colon 100% | KM12 colon 82%

Cc1ccc(CSC(=N)N)cc1C
inactive: T-47D breast 108% | BT-549 breast 98.1% | MDA-MB-435 melanoma 112% | SW-620 colon 102% | MCF7 breast 101% | HCT-116 colon 105% | HCC-2998 colon 100% | KM12 colon 107%

Cn1cc(-c2cnc3ccc(NC(=O)Nc4ccc(F)c(Br)c4)cc3n2)cn1
inactive: BT-549 breast 20.5% | MDA-MB-435 melanoma 21.5% | SW-620 colon 39.8% | HCT-116 colon 22% | HCC-2998 colon 49.2% | KM12 colon 12.7%
active: T-47D breast -38.1% | MCF7 breast 3.7%

Cc1nn(-c2ccc([N+](=O)[O-])cc2)c2ncnc(NCCc3ccccc3)c12
inactive: T-47D breast 93% | BT-549 breast 114% | MDA-MB-435 melanoma 94.9% | SW-620 colon 99.4% | MCF7 breast 93.1% | HCT-116 colon 92.5% | HCC-2998 colon 101% | KM12 colon 96.1%

COc1ccc(C2NN=C3c4ccccc4CCC32)cc1 (stereo unspecified)
inactive: T-47D breast 35.3% | BT-549 breast 67.4% | SW-620 colon 29.9% | HCT-116 colon 64.4% | HCC-2998 colon 67.3% | KM12 colon 26.3%
active: MDA-MB-435 melanoma -15.7% | MCF7 breast 5.11%

C=CCn1cc(-c2nc3ccccc3s2)c2cc(-c3ccc4c5c(cccc35)C(=O)N(CCN3CCNCC3)C4=O)ccc21
inactive: T-47D breast 82.4% | BT-549 breast 91.3% | MDA-MB-435 melanoma 90.7% | SW-620 colon 26.8% | HCT-116 colon 29.7% | HCC-2998 colon 87.5% | KM12 colon 98.5%
active: MCF7 breast -65.8%

COc1ccc(C(=O)N2NC(=O)/C(=C/c3cn(-c4ccccc4)nc3-c3ccccc3)N=C2c2ccccc2)cc1
inactive: T-47D breast 97.6% | BT-549 breast 106% | MDA-MB-435 melanoma 92.2% | SW-620 colon 109% | MCF7 breast 98.9% | HCT-116 colon 95.2% | HCC-2998 colon 107% | KM12 colon 99.1%

CCCCCCCCCCCCNC(=O)[C@H]1CSC(c2cc(Br)cs2)N1 (stereo partly specified)
inactive: T-47D breast 39.4% | MCF7 breast 49% | HCC-2998 colon 54.3%
active: BT-549 breast -58.4% | MDA-MB-435 melanoma -90.3% | SW-620 colon -34.2% | HCT-116 colon -82% | KM12 colon -55.3%

Cc1ccc(S(=O)(=O)n2cc(C(=O)C(=O)Nc3ccncc3)c3ccccc32)cc1
active: MDA-MB-435 melanoma 1.27%
inactive: T-47D breast 48.4% | BT-549 breast 37.5% | SW-620 colon 11.2% | MCF7 breast 19.5% | HCT-116 colon 17.5% | HCC-2998 colon 52.8% | KM12 colon 29.1%

CCCCCCCCCCCCNC(=O)[C@H]1CSC(c2ccsc2)N1 (stereo partly specified)
active: T-47D breast -41.2% | BT-549 breast -67.6% | MDA-MB-435 melanoma -98.1% | SW-620 colon -75.9% | MCF7 breast -67.5% | HCT-116 colon -48.3% | KM12 colon -92.7%
inactive: HCC-2998 colon 11%

Cc1[nH]c2ccc(F)cc2c1CCNC(=O)C1CCN(C(=O)c2ccccc2)CC1
inactive: T-47D breast 68.9% [25 µM] | BT-549 breast 93.5% [25 µM] | MDA-MB-435 melanoma 96.7% [25 µM] | SW-620 colon 96.5% [25 µM] | MCF7 breast 93.9% [25 µM] | HCT-116 colon 93.3% [25 µM] | HCC-2998 colon 104% [25 µM] | KM12 colon 95.6% [25 µM]

CN1C(=O)N(C)C2C1NN=c1s/c(=C\C=C\c3ccccc3)c(=O)n12 (stereo unspecified)
active: MDA-MB-435 melanoma 4.66% | MCF7 breast -94.6%
inactive: T-47D breast 53.1% | BT-549 breast 55.2% | SW-620 colon 40% | HCT-116 colon 31.8% | HCC-2998 colon 63.1% | KM12 colon 23.2%

O=C(c1ccccc1)c1c(/C=C/c2ccccc2)c2ccccc2[nH]c1=O
inactive: T-47D breast 93.5% | BT-549 breast 92.4% | MDA-MB-435 melanoma 98.2% | SW-620 colon 101% | MCF7 breast 97.3% | HCT-116 colon 100% | HCC-2998 colon 111% | KM12 colon 96%

COc1cc(NC(N)=NCCC(C)(C)Oc2ccc(C(F)(F)F)cc2)ncc1C#N
active: T-47D breast -44.6% | MDA-MB-435 melanoma -91.2% | SW-620 colon -79% | MCF7 breast -71.1% | HCT-116 colon -88.4% | HCC-2998 colon -86.6% | KM12 colon -51.7%
inactive: BT-549 breast 40.4%

O=C1CS/C(=N\Nc2cc(=O)[nH]c3ccccc23)N1c1ccccc1
inactive: T-47D breast 89.6% | BT-549 breast 95.3% | MDA-MB-435 melanoma 82.9% | SW-620 colon 92.9% | MCF7 breast 92% | HCT-116 colon 89.7% | HCC-2998 colon 96% | KM12 colon 98.8%

Brc1ccc(-c2[nH]ncc2-c2c[nH]c3ccccc23)cc1
inactive: T-47D breast 88.2% | BT-549 breast 80.1% | MDA-MB-435 melanoma 92.7% | SW-620 colon 96.2% | MCF7 breast 66.8% | HCT-116 colon 98.4% | HCC-2998 colon 112% | KM12 colon 94.3%

Nc1ncnc2c1c(-c1ccc(Oc3ccccc3)cc1)nn2C[C@@H]1SSC[C@@H]1O
active: T-47D breast -30.9% | MDA-MB-435 melanoma -90.9% | MCF7 breast -4.42% | HCT-116 colon 7.61%
inactive: BT-549 breast 83% | SW-620 colon 25.4% | HCC-2998 colon 56.5% | KM12 colon 37.2%

Cc1cccc(/C=N/Nc2cc(C)c3cccc(C)c3n2)n1
inactive: T-47D breast 83% | BT-549 breast 91.4% | MDA-MB-435 melanoma 96.3% | SW-620 colon 94.7% | MCF7 breast 48.4% | HCT-116 colon 65.1% | HCC-2998 colon 108% | KM12 colon 97.5%

O=[N+]([O-])c1cccc(-c2nc3sccn3c2-c2ccnc(NCCCNS(=O)(=O)c3ccc(C(F)(F)F)cc3)n2)c1
inactive: BT-549 breast 30.3% | MDA-MB-435 melanoma 18.4% | SW-620 colon 66.6% | MCF7 breast 14.9% | HCT-116 colon 30.5% | HCC-2998 colon 52.9% | KM12 colon 23.9%
active: T-47D breast -1.61%

Cc1nn(-c2ccc(Cl)cc2)c2ncnc(N/N=C/c3cccc([N+](=O)[O-])c3)c12
inactive: T-47D breast 101% | BT-549 breast 106% | MDA-MB-435 melanoma 97.1% | SW-620 colon 88.9% | MCF7 breast 103% | HCT-116 colon 104% | HCC-2998 colon 94.8% | KM12 colon 66.5%

O=C(N/N=C/C=C\c1ccccc1)C(=O)N/N=C/C=C/c1ccccc1
inactive: T-47D breast 100% | BT-549 breast 102% | MDA-MB-435 melanoma 121% | SW-620 colon 106% | MCF7 breast 100% | HCT-116 colon 104% | HCC-2998 colon 109% | KM12 colon 109%

COc1ccc(/C=N\NC(=O)CN2CCN(c3cc4c(cc3F)c(=O)c(C(=O)N/N=C/c3ccc(OC)c(OC)c3)cn4C3CC3)CC2)cc1OC
active: T-47D breast 3.79% | BT-549 breast -11.1% | MDA-MB-435 melanoma -49.7% | SW-620 colon 4.64% | MCF7 breast -4.9% | HCC-2998 colon -10.8% | KM12 colon 7.04%
inactive: HCT-116 colon 13.3%

COc1ccc(-c2nc(-c3nc4cc(C)c(C)cc4[nH]3)cc3c2[nH]c2ccccc23)cc1
inactive: T-47D breast 52.1% | BT-549 breast 70.9% | MDA-MB-435 melanoma 49.2% | SW-620 colon 77.3% | MCF7 breast 39.1% | HCT-116 colon 18.1% | HCC-2998 colon 16.6% | KM12 colon 44.2%
